# Test results reported in the supplement of paper PMC10338343.
# ± gives the standard deviation.
# Key:
# [1] = system: MILI (PIWIL2) piRISC loaded with piRNA #1 (26 nt); test: pre-steady-state target cleavage rate (min^-1); guide: piRNA #1 5'p-UGAGGUAGUAGGUUGUAUAGUAUCCA; higher = faster piRNA-guided slicing of the target; conditions: auxiliary factor: 500 nM mouse GTSF1
# How it was run: (§1)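 The pre-steady-state cleavage rate was obtained by Cleave-'n-Seq with a burst-and-steady-state fit. A transcribed, DNA-blocked target RNA library (0.1 nM) was mixed with 1 nM active affinity-purified piRISC carrying one synthetic guide, with or without 500 nM GTSF1 partner protein, in HEPES–potassium acetate buffer at 33 °C for 0–8 or 0–960 min. Uncleaved targets were sequenced and normalised to depth and to weakly complementary targets, with three trials pooled and k3 capped at 0.0001 min^-1.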
# [2] = system: EfPiwi piRISC loaded with piRNA #1 (26 nt); test: pre-steady-state target cleavage rate (min^-1); auxiliary factor: 500 nM Ephydatia muelleri Gtsf1; guide: piRNA #1 5'p-UGAGGUAGUAGGUUGUAUAGUAUCCA; MIWI and MILI are mouse PIWI proteins and EfPiwi is from a freshwater sponge; tags in brackets are library labels; higher = faster piRNA-guided slicing of the target
# How it was run: as §1
sequence,measurement,setting,value
GGAGACCUAACUCUACAACCUACUACCUCA,pre-steady-state target cleavage rate,[1],0.114 ± 0.031
same,pre-steady-state target cleavage rate,[2],0.0071 ± 0.0032
GGAGUGGAUACUAUACAACCAACAACCUCA,pre-steady-state target cleavage rate,[1],0.00386 ± 0.0015
same,pre-steady-state target cleavage rate,[2],0.00217 ± 0.0016
GGAGUGCAUACUAUACAACCUACUACCACA,pre-steady-state target cleavage rate,[1],0.124 ± 0.013
same,pre-steady-state target cleavage rate,[2],0.00342 ± 0.0028
GGAGUGGAUACUAUACAACCUACUACCUUCA,pre-steady-state target cleavage rate,[1],0.128 ± 0.01
same,pre-steady-state target cleavage rate,[2],0.168 ± 0.061
GGAGACCAUACUAUACACCCUACUACCUCA,pre-steady-state target cleavage rate,[1],0.0841 ± 0.016
same,pre-steady-state target cleavage rate,[2],0.00656 ± 0.0021
GGAGAGGAUACUAUACAACGUACUACCUGA,pre-steady-state target cleavage rate,[1],0.0116 ± 0.0027
same,pre-steady-state target cleavage rate,[2],0.00359 ± 0.0014
GGAGACCUAUCUAUACAACCUACUACCGUCA,pre-steady-state target cleavage rate,[1],0.141 ± 0.019
same,pre-steady-state target cleavage rate,[2],0.00478 ± 0.0036
GGAGAGGAUACUAUACAACGCUACUACCUCA,pre-steady-state target cleavage rate,[1],0.00299 ± 0.0026
same,pre-steady-state target cleavage rate,[2],0.00523 ± 0.0033
GGAGAGGAUACUAUGCAACCUACUACCUCA,pre-steady-state target cleavage rate,[1],0.214 ± 0.011
same,pre-steady-state target cleavage rate,[2],0.242 ± 0.091
GGAGACCUUACUAUACAACCUACGACCUCA,pre-steady-state target cleavage rate,[1],0.113 ± 0.012
same,pre-steady-state target cleavage rate,[2],0.00282 ± 0.0024
GGAGACGAUACUAUACAUCCUACUACCACA,pre-steady-state target cleavage rate,[1],0.334 ± 0.021
same,pre-steady-state target cleavage rate,[2],0.0049 ± 0.0017
GGAGACCAUACUAUACAACCUCACUACCUCA,pre-steady-state target cleavage rate,[1],0.00609 ± 0.0028
same,pre-steady-state target cleavage rate,[2],0.0127 ± 0.0078
GGAGACGAUACUAUACAACGUACUAGCUCA,pre-steady-state target cleavage rate,[1],0.00418 ± 0.0035
same,pre-steady-state target cleavage rate,[2],0.00363 ± 0.0015
GGAGUGGAAACUAUACUACCUACUACCUCA,pre-steady-state target cleavage rate,[1],0.193 ± 0.016
same,pre-steady-state target cleavage rate,[2],0.00676 ± 0.0042
GGAGAGGAUACUAUACAACGUACAACCUCA,pre-steady-state target cleavage rate,[1],0.0104 ± 0.0029
same,pre-steady-state target cleavage rate,[2],0.00357 ± 0.0017
GGAGACCUAUCUACACAACCUACUACCUCA,pre-steady-state target cleavage rate,[1],0.072 ± 0.0099
same,pre-steady-state target cleavage rate,[2],0.00358 ± 0.0034
GGAGACGAUACUUAUACAACCUACUACCUCA,pre-steady-state target cleavage rate,[1],0.139 ± 0.012
same,pre-steady-state target cleavage rate,[2],0.0473 ± 0.017
GGAGUGGAAACUAUACAACCUAGUACCUCA,pre-steady-state target cleavage rate,[1],0.055 ± 0.021
same,pre-steady-state target cleavage rate,[2],0.00276 ± 0.0018
GGAGAGGAAACUAUACAACCUUCUACCUCA,pre-steady-state target cleavage rate,[1],0.00762 ± 0.006
same,pre-steady-state target cleavage rate,[2],0.00297 ± 0.0027
GGAGACGAUACUAAACAACCUUCUACCUCA,pre-steady-state target cleavage rate,[1],0.00978 ± 0.003
same,pre-steady-state target cleavage rate,[2],0.00427 ± 0.004
GGAGUGGAUACAAUACAACGUACUACCUCA,pre-steady-state target cleavage rate,[1],0.0223 ± 0.0023
same,pre-steady-state target cleavage rate,[2],0.00385 ± 0.0018
GGAGUGGUUACUAAACAACCUACUACCUCA,pre-steady-state target cleavage rate,[1],0.161 ± 0.0092
same,pre-steady-state target cleavage rate,[2],0.00439 ± 0.0033
GGAGACCUAACUAUACAACGUACUACCUCA,pre-steady-state target cleavage rate,[1],0.0137 ± 0.0057
same,pre-steady-state target cleavage rate,[2],0.00454 ± 0.0022
GGAGACGAUUCAAUACAACCUACUACCUCA,pre-steady-state target cleavage rate,[1],0.104 ± 0.012
same,pre-steady-state target cleavage rate,[2],0.0447 ± 0.018
GGAGUGGAUACUAAACAACCUACAACCUCA,pre-steady-state target cleavage rate,[1],0.0728 ± 0.009
same,pre-steady-state target cleavage rate,[2],0.00162 ± 0.0015
GGAGAGGAUACUAUUCAACCAACUACCUCA,pre-steady-state target cleavage rate,[1],0.00614 ± 0.0021
same,pre-steady-state target cleavage rate,[2],0.00354 ± 0.0021
GGAGAGGAUACUAUACUACCUACUACCUGA,pre-steady-state target cleavage rate,[1],0.0973 ± 0.013
same,pre-steady-state target cleavage rate,[2],0.00353 ± 0.002
GGAGACCUAACUAUACAACCUACUACCUAA,pre-steady-state target cleavage rate,[1],0.0853 ± 0.015
same,pre-steady-state target cleavage rate,[2],0.0641 ± 0.025
GGAGUGGAUACUCAUACAACCUACUACCUCA,pre-steady-state target cleavage rate,[1],0.161 ± 0.012
same,pre-steady-state target cleavage rate,[2],0.0153 ± 0.0069
GGAGAGGAUACUAUACAUCCUACUACGUCA,pre-steady-state target cleavage rate,[1],0.00995 ± 0.003
same,pre-steady-state target cleavage rate,[2],0.00405 ± 0.0018
GGAGACCAUACUAUACAACCUACUACACUCA,pre-steady-state target cleavage rate,[1],0.204 ± 0.027
same,pre-steady-state target cleavage rate,[2],0.00487 ± 0.0033
GGAGACGAUACUAUACACCUACUACCUCA,pre-steady-state target cleavage rate,[1],0.0294 ± 0.0067
same,pre-steady-state target cleavage rate,[2],0.0134 ± 0.0055
GGAGAGGAUACAAUACAACGUACUACCUCA,pre-steady-state target cleavage rate,[1],0.0139 ± 0.003
same,pre-steady-state target cleavage rate,[2],0.00326 ± 0.002
GGAGUGGGUACUAUACAACCUACUACCUCA,pre-steady-state target cleavage rate,[1],0.148 ± 0.01
same,pre-steady-state target cleavage rate,[2],0.00924 ± 0.0037
GGAGACCUUACUAUACAAGCUACUACCACA,pre-steady-state target cleavage rate,[1],0.266 ± 0.023
same,pre-steady-state target cleavage rate,[2],0.00275 ± 0.0027
GGAGACGAUACUAUACAACCUACUUGCUCA,pre-steady-state target cleavage rate,[1],0.155 ± 0.052
same,pre-steady-state target cleavage rate,[2],0.00371 ± 0.0014
GGAGAGGAUACAAUACAACCUAGUACCUCA,pre-steady-state target cleavage rate,[1],0.0411 ± 0.0087
same,pre-steady-state target cleavage rate,[2],0.00263 ± 0.0018
GGAGUGGAUACUAUACAACCGACUACCUCA,pre-steady-state target cleavage rate,[1],0.00279 ± 0.0026
same,pre-steady-state target cleavage rate,[2],0.00469 ± 0.0016
GGAGACGAUACUAUACAACCUACUACCCCA,pre-steady-state target cleavage rate,[1],0.144 ± 0.025
same,pre-steady-state target cleavage rate,[2],0.00536 ± 0.0014
GGAGACCAUACUAUUCAACCUACUUCCUCA,pre-steady-state target cleavage rate,[1],0.1 ± 0.022
same,pre-steady-state target cleavage rate,[2],0.00483 ± 0.0048
GGAGAAGAUACUAUACAACCUACUACCUCA,pre-steady-state target cleavage rate,[1],0.22 ± 0.016
same,pre-steady-state target cleavage rate,[2],0.0965 ± 0.035
GGAGACCUUACUAUACAACCUACUACCAUCA,pre-steady-state target cleavage rate,[1],0.162 ± 0.024
same,pre-steady-state target cleavage rate,[2],0.00369 ± 0.0024
GGAGACGAUACUAUACAUGCUACUACCUCA,pre-steady-state target cleavage rate,[1],0.115 ± 0.01
same,pre-steady-state target cleavage rate,[2],0.00483 ± 0.0015
GGAGUGGAUACUUUACAACGUACUACCUCA,pre-steady-state target cleavage rate,[1],0.0295 ± 0.0029
same,pre-steady-state target cleavage rate,[2],0.00254 ± 0.0014
GGAGAGGAUACUCUACAACCUACUACCUCA,pre-steady-state target cleavage rate,[1],0.204 ± 0.013
same,pre-steady-state target cleavage rate,[2],0.00431 ± 0.0033
GGAGAGGAUACAAUACAACCUACUACCUCA,pre-steady-state target cleavage rate,[1],0.172 ± 0.012
same,pre-steady-state target cleavage rate,[2],0.0112 ± 0.005
GGAGACGAUACUAUACAUCCUACUACCUGA,pre-steady-state target cleavage rate,[1],0.237 ± 0.031
same,pre-steady-state target cleavage rate,[2],0.00464 ± 0.0014
GGAGACGAUACUUUACAUCCUACUACCUCA,pre-steady-state target cleavage rate,[1],0.257 ± 0.016
same,pre-steady-state target cleavage rate,[2],0.00465 ± 0.0027
GGAGACCUUACGUAUACAACCUACUACCUCA,pre-steady-state target cleavage rate,[1],0.0406 ± 0.0063
same,pre-steady-state target cleavage rate,[2],0.00861 ± 0.0055
GGAGACGAUACUAUACAACGUAGUACCUCA,pre-steady-state target cleavage rate,[1],0.00546 ± 0.0032
same,pre-steady-state target cleavage rate,[2],0.00274 ± 0.0012
GGAGACGAUACUAUACAACACUACUACCUCA,pre-steady-state target cleavage rate,[1],0.00963 ± 0.0034
same,pre-steady-state target cleavage rate,[2],0.00912 ± 0.0032
GGAGUGGAUACUAUACAACGCUACUACCUCA,pre-steady-state target cleavage rate,[1],0.0044 ± 0.0029
same,pre-steady-state target cleavage rate,[2],0.00636 ± 0.003
GGAGAGGGAUACUAUACAACCUACUACCUCA,pre-steady-state target cleavage rate,[1],0.237 ± 0.015
same,pre-steady-state target cleavage rate,[2],0.0946 ± 0.037
GGAGUGGAUACUACACAACCUACUACCUCA,pre-steady-state target cleavage rate,[1],0.175 ± 0.011
same,pre-steady-state target cleavage rate,[2],0.082 ± 0.029
GGAGAGGAAUACUAUACAACCUACUACCUCA,pre-steady-state target cleavage rate,[1],0.172 ± 0.0098
same,pre-steady-state target cleavage rate,[2],0.0974 ± 0.034
GGAGACGAUACUAUACAACCUACAUCCUCA,pre-steady-state target cleavage rate,[1],0.05 ± 0.011
same,pre-steady-state target cleavage rate,[2],0.00353 ± 0.0014
GGAGACGAUACUAUAACAACCUACUACCUCA,pre-steady-state target cleavage rate,[1],0.142 ± 0.012
same,pre-steady-state target cleavage rate,[2],0.00793 ± 0.0029
GGAGACGAUACUAUACAAACUACUACCUCA,pre-steady-state target cleavage rate,[1],0.245 ± 0.015
same,pre-steady-state target cleavage rate,[2],0.00656 ± 0.0025
GGAGACCUAUCUAUACAUCCUACUACCUCA,pre-steady-state target cleavage rate,[1],0.182 ± 0.018
same,pre-steady-state target cleavage rate,[2],0.00738 ± 0.0031
GGAGACCUAUCUAUACAUCCUACUACCUGA,pre-steady-state target cleavage rate,[1],0.0957 ± 0.022
same,pre-steady-state target cleavage rate,[2],0.00459 ± 0.0036
